High-throughput results as filed in PubChem BioAssay.
Sampled rows, rich in hits. Any-hit rate of the full collection: about 21%.
RORgamma inh – inhibitors of mouse ROR gamma transcriptional activity. Drosophila S2 Gal4-RORgamma UAS-luciferase reporter, 20 h. Potency, µM (highest dose often 53.6 µM), usual class: inhibitors. 5.4% of 310,000 active. AID 2551. P51450; further: nearly all actives have a fitted effect of over 60% in size
Target sequence (P51450 whole entry, looked up, the tested form may be a part): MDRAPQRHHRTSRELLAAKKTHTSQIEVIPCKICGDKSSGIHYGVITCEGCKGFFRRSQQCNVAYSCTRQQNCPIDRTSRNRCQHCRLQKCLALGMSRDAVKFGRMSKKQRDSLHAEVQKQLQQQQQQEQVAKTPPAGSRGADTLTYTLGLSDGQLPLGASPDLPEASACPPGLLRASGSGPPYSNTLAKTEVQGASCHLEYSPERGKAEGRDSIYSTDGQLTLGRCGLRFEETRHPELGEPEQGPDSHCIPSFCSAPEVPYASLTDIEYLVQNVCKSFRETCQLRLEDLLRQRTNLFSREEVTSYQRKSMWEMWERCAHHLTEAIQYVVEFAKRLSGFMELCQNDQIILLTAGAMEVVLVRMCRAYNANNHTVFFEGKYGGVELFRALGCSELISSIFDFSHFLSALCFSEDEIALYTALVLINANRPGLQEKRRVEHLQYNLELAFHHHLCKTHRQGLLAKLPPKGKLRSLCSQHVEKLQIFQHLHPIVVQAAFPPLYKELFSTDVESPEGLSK
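A Gal4/UAS one-hybrid system in insect cells: metallothionein-promoter Gal4–ROR gamma fusion plus Photinus luciferase reporter. Copper sulfate 700 uM final, 20 hr ambient incubation, luminescent detection after 10 min with reagent.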
DT40 TDP1 CPT – DT40-hTDP1 cell growth loss with CPT; chicken DT40 Tdp1-/-;hTDP1 cells + 20 nM CPT, ATP luminescence, 48 h; Potency, µM (titrated, usually from 46.2 µM), usual class: inhibitors; 12% of 420,000 active; further: nearly all actives have a fitted effect of over 55% in size
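Cell growth measured by CellTiter-Glo luminescence after a minimum 48 h, 37 C compound exposure with 20 nM CPT in Tdp1-knockout DT40 cells stably expressing hTDP1, seeded 400/well; qHTS titration format.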
IL1B secr inh – inhibitors of inflammasome signaling (IL-1 beta secretion); THP-1 LPS/ATP IL-1B secretion, AlphaLISA, 16 h; stronger effect = lower value; activity change, % at 57.5 µM; 4.7% of 360,000 active; in the data active means activity change below about -50%; inconclusive means mostly about -30% to -49%
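THP-1 cells pretreated 1 hr with compounds (up to 57.5 uM final), then stimulated with LPS (250 ng/mL final) plus ATP (1.25 mM final); secreted IL-1B measured by AlphaLISA after 16 hr, decreased signal indicating inhibition.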
ELG1 DNA repair – inhibitors of ELG1-dependent DNA repair in HEK293T cells. HEK293T ELG1-luciferase reporter, luminescence, 16 h; DNA damage induced by 5-fluorouridine. Potency, µM (highest dose often 46.1 µM), most hits filed as inhibitors. 2.3% of 330,000 active; further: nearly all actives have a fitted effect of over 55% in size
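Reporter activity after DNA damage by 5-fluorouridine is monitored. Compound-treated cells incubate 16 hr at 37 °C, then ONE-Glo is added for 30 min before luminescence reading.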
VP16 counter – Gal4-VP16 reporter inhibition counter-screen; Potency, µM (series often up to 53.6 µM), most hits filed as inhibitors; 3.5% of 310,000 active; Drosophila S2 Gal4-VP16 UAS-luciferase, luminescence, 20 h;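 further: Gal4-VP16 expression switched on by copper sulfate through the metallothionein promoter; nearly all actives have a fitted effect of over 50% in size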
DT40 TDP1 no CPT – qHTS for Inhibitors of human tyrosyl-DNA phosphodiesterase 1 (TDP1): qHTS in cells in absence of CPT | DT40 Tdp1-/- hTDP1 cells, no CPT, ATP luminescence, 48 h | Potency, µM (highest dose often 46.2 µM), hits mostly inhibitors | 15% of 420,000 active; further: nearly all actives have a fitted effect of over 55% in size
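DT40 Tdp1-/-;hTDP1 cells, no CPT (DMSO vehicle only), 400 cells/well; compounds pin-transferred; ≥48 hr, 37 °C; CellTiter-Glo 30 min RT dark, luminescence read.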
A number is an active result; . = inactive; ? = inconclusive; / = no result given; [ ] = dose if it differs, or a comment. Unless noted, the call rests on the fitted dose curve; in most records, active means well fitted curve in the direction sought with a large enough effect; inconclusive means small, poorly fitted or top-dose-only effect, or another doubt; inactive means no such curve, though single readings can be large; an effect the other way counts as inactive or inconclusive.

SMILES | RORgamma inh | DT40 TDP1 CPT | IL1B secr inh | ELG1 DNA repair | VP16 counter | DT40 TDP1 no CPT
COc1ccc(C2(C(=O)NCC3Cc4cccc(-c5nc(C)cnc5C)c4O3)CCCC2)cc1 (stereo unspecified) | / | ? | / | / | / | .
CC(O)CNc1ncnc2nc[nH]c12 (stereo unspecified) | . | . | . | . | . | .
COCC(=O)N1CCC2(CC1)CN(C(c1ccccc1)c1ccccc1)C2 | . | . | / | / | . | .
CCOC(=O)C1=CCN(S(=O)(=O)c2cccc(Cl)c2)C1c1ccc(C)cc1 (stereo unspecified) | / | . | . | / | / | ?
CN1/C(=C\C(=O)C[n+]2cccc(C(N)=O)c2)C(C)(C)c2ccccc21 | . | . | . | . | . | .
COc1ccccc1-c1c(-c2ccc(O)cc2O)n[nH]c1C(F)(F)F | ? | 5.8µM | . | 5.8µM | . | 2.3µM
COc1ccc(CCN2C(=O)c3ccccc3NC2c2cc(Cl)c(O)c(OC)c2)cc1 (stereo unspecified) | . | 4.61µM | . | 7.3µM | . | 4.11µM
COCCN(C(=O)COC(=O)c1ccc2c(c1)OCO2)c1c(N)n(Cc2ccccc2)c(=O)[nH]c1=O | / | . | . | / | / | .
Cc1ccc(Nc2nc3c(c(=O)[nH]2)CCCC3)cc1 | . | ? | . | ? | ? | ?
Cc1ccccc1OCCCSc1nc2ccccc2[nH]1 | ? | ? | -81.3 | . | ? | 16.4µM
COCC(C)NC(=O)c1cc2c(=O)n3cccc(C)c3nc2s1 (stereo unspecified) | / | . | / | / | / | .
Cc1cccc(NS(=O)(=O)c2ccc(C(=O)NCC3CCCO3)cc2)c1C (stereo unspecified) | . | . | . | . | . | .
CC1CCCN(c2ccc(C(=O)OCC(=O)N3c4ccccc4Sc4ccccc43)cc2[N+](=O)[O-])C1 (stereo unspecified) | . | 18µM | . | . | . | 23µM
Cc1ccc2oc(-c3ccc(C)c(NC(=O)COc4ccc(Cl)cc4C)c3)nc2c1 | / | . | / | / | / | .
COc1ccc(NS(=O)(=O)c2ccc3c(c2)NC(=O)CO3)c(OC)c1 | . | . | . | . | . | .
O=[N+]([O-])c1ccc(C(O)CN2CCN(Cc3ccccc3)CC2)cc1 (stereo unspecified) | . | . | . | . | . | .
C=CCCCCCCCCC(=O)O | . | . | / | / | . | .
COc1ccc(-c2nc(CCNC(=O)c3cc(OC)c(OC)c(OC)c3)cs2)cc1 | / | 13µM | / | / | / | 13µM
CCCNC(=O)C1(C)CCCN(Cc2cc(-c3ccccc3)nn2C)C1 (stereo unspecified) | / | ? | . | / | / | 16µM
CC1(C)CC2CC(C)(CN2C(=S)NC(=O)c2ccccc2Cl)C1 (stereo unspecified) | 1.26µM | ? | . | . | 1µM | 18.4µM
Cn1cccc1C(=O)N1CCC[C@@]2(CCN(c3ccccc3)C2)C1 | . | ? | / | / | . | 25.9µM
CC1CCc2nc3ccccc3c(C(=O)OCC(=O)NC3CCS(=O)(=O)C3)c2C1 (stereo unspecified) | . | . | . | . | . | .
NS(=O)(=O)c1cccc(NC(=O)c2cccnc2Oc2ccccc2)c1 | . | . | . | ? | . | ?
Cc1ccc(Nc2cc(Cl)nc(N)n2)c([N+](=O)[O-])c1 | / | . | . | / | / | .
COc1ccc(C2=C(N3CCN(c4cccc(C)c4)C(C)C3)c3ccccc3C2=O)cc1 (stereo unspecified) | / | 21µM | / | / | / | 26µM
SMILES | RORgamma inh | DT40 TDP1 CPT | IL1B secr inh | ELG1 DNA repair | VP16 counter | DT40 TDP1 no CPT
CC(=O)Nc1cccc(-c2ccnc3c2CC(C)(C(=O)NCc2ccncc2)O3)c1 (stereo unspecified) | / | 21µM | . | / | / | 18µM
O=c1[nH]c(-c2ccncc2)nc2ccccc12 | . | 21µM | . | . | . | ?
COc1ccc(C)cc1N/C(N)=N/c1nc(C)cc(C)n1 | . | 21µM | -98 | ? | . | 16µM
Cc1ccc(S(=O)(=O)N(C)c2ccc(OCc3cccc(C)c3)cc2)cc1 | . | ? | . | . | . | 18µM
CCOc1ccc2nc(NC(=O)CN3CCC(n4nnc5cc(C(F)(F)F)ccc54)CC3)sc2c1 | . | 14.6µM | . | ? | . | 23.1µM
O=C(NCCCN1CCN(c2ccc(F)cc2)CC1)Nc1ccc(Cl)cc1 | / | 21µM | / | / | / | 18µM
S=c1[nH]nc(-c2ccccc2)n1/N=C/c1cccc(Br)c1 | 7.08µM | . | . | . | 7.08µM | .
C=CCOC(=O)C1=C(C)NC(SCC(=O)N(CC)CC)=C(C#N)C1c1ccccc1 (stereo unspecified) | . | 20.6µM | -51.5 | 16.4µM | . | 20.6µM
COc1ccc2[nH]c3c(c2c1)CCN1C(=O)C(CC(=O)NC/C=C(\C)CCC=C(C)C)C[C@H](C(=O)N2CCOCC2)[C@@]31CCC1CCCC1 (stereo partly specified) | / | 15µM | . | . | / | 21µM
O=C(c1ccc(Cl)s1)N1CCN(c2nc3ccccc3s2)CC1 | . | ? | . | ? | . | 16.4µM
COc1ccccc1NS(=O)(=O)c1cccc(C(=O)N2CC(C)OC(C)C2)c1 (stereo unspecified) | / | . | . | ? | / | ?
Cc1cccc(Cc2c(C)nc3nc(SCc4ccccc4F)nn3c2C)c1 | / | 13µM | / | / | / | 9.2µM
O=S(=O)(c1ccc(NC(=S)N2CCCCC2)cc1)N1CCCCC1 | / | ? | . | / | / | ?
OC1(c2ccc(F)cc2)CSC(=Nc2cccnc2)N1Cc1ccco1 (stereo unspecified) | ? | ? | . | 23.1µM | ? | ?
CC[C@]12CCCN3CCc4c(n(c5ccccc45)C(=O)C1)[C@@H]32 | / | . | . | . | / | 6.51µM
C=CCc1ccccc1OCC(=O)NNC(=S)NCc1ccccc1 | 1.4µM | 6.5µM | . | . | 10µM | 5.2µM
COc1ccc(CCNC(=O)Oc2ccccc2)cc1OC | . | . | . | . | . | .
CCOC(=O)c1oc2c(c1C)-c1nn(Cc3c(F)cccc3Cl)cc1CC2 | / | . | / | / | / | ?
CCCCCC1(C(=O)OCC)CC(CSC(=N)N)OC1=O (stereo unspecified) | . | 20.6µM | . | . | . | 16.4µM
COc1cc2c3c(c1)c(N=NC(N)=S)c(O)n3C(C)(C)C=C2C | 2µM | 4.6µM | . | . | 4.5µM | 5.2µM
CCc1nc2ccc(C(=O)Nc3ccc(C(N)=O)cc3)cn2c1N(C)CCC(C)C | / | 18.4µM | . | / | / | 23.1µM
Cc1cc(C(=O)N/N=C/c2ccc3ccccc3c2)n[nH]1 | . | ? | . | . | . | ?
CCCC[n+]1ccn(C2=C([O-])c3ccccc3C(=O)/C2=N\S(=O)(=O)c2ccc(Cl)cc2)c1 | 1.6µM | 8.2µM | . | ? | ? | 9.2µM
